Compound activity as filed in PubChem.
FLuc counter – qHTS profiling assay for firefly luciferase inhibitor/activator using purifed enzyme and Km concentrations of substrates (counterscreen for miR-21 project); AID 588342, 2011; 360,000 compounds, 6.9% hits; purified FLuc, Km substrates, luminescence inhibition; Potency, µM (titrated, usually from 57.5 µM), without a hit: top-dose activity change, negative = inhibition, usual class: inhibitors; Luciferin 4-monooxygenase (Photinus pyralis), P08659;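 further: plate controls were vehicle for no effect and reference inhibitor for full effect; nearly all actives have a fitted effect of over 55% in size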
Target sequence (P08659 whole entry, looked up): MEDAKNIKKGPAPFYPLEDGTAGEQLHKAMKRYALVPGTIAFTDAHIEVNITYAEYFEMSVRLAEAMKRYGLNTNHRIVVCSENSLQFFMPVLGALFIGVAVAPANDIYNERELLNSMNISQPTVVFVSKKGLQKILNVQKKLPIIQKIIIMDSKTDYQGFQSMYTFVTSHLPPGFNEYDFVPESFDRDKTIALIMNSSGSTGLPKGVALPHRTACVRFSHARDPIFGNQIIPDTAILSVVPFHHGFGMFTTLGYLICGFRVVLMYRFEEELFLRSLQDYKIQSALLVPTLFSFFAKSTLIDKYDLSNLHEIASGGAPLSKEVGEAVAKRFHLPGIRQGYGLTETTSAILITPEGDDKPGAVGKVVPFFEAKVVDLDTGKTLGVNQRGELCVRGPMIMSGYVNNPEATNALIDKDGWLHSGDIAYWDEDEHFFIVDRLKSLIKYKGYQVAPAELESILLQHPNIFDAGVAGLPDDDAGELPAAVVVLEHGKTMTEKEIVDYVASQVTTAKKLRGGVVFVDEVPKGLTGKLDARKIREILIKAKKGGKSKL
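Purified P. pyralis luciferase (10nM final) with 10uM D-luciferin and 10uM ATP (Km levels) in 50mM Tris acetate pH 7.5, 10mM Mg acetate, 0.01% Tween-20, 0.05% BSA; qHTS 6-point titration, ~60 µM downward; luminescence read.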
KinaseGlo FLuc – Counterscreen for Luciferase (Kinase-Glo TM) Inhibition; Kinase-Glo luciferase, ATP luminescence, 8 min; Potency, µM (doses to about 38.3 µM), for the others: top-dose activity change, negative = inhibition, usual class: inhibitors; 200,000 compounds, 0.28% hits; further: on the % scale 0 is the no-effect control and ±100 the full control effect; nearly all actives have a fitted effect of over 60% in size
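Kinase-Glo luciferase light output from ATP and luciferin was measured with 10 uM ATP, within the enzyme's linear range. Buffer: 50 mM imidazole pH 7.2, 50 mM KCl, 7 mM MgCl2, 0.01% Tween 20, 0.05% BSA; luminescence read after 8 min at ambient temperature.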
Rab9 prom act – qHTS Assay for Rab9 Promoter Activators; Huh7 Rab9 promoter-luciferase reporter, luminescence, 24 h; Potency, µM (titrated, usually from 9.22 µM), without a hit: at the highest dose activation, negative = inhibition, actives largely listed as activators; 320,000 compounds, 2.8% hits; further: % of control where 0% means no effect; nearly all actives have a fitted effect of over 60% in size
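Steps: seed 1500 Huh7 Rab9-luc cells per well, rest 2 h at 37 °C; add compound in DMSO; incubate 24 h; add luciferase reagent, 10 min ambient; read luminescence.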
SMN2 splice up – qHTS Assay for Enhancers of SMN2 Splice Variant Expression; AID 1458, 2008; Potency, µM (highest dose often 46.1 µM), without a hit: at the highest dose activity change, positive = activation, hits mostly activators; HEK293 SMN2-luciferase splicing reporter, luminescence, 30-36 h; 210,000 compounds, 2.8% hits; further: % of control where 0% means no effect; nearly all actives have a fitted effect of over 55% in size
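qHTS luciferase splicing reporter: luminescence rises when SMN2 exon 7 is included in transfected HEK293 cells. Compound exposure lasted 30-36 h at 37C, with 4.5 mM final sodium butyrate as control, followed by a ONE-Glo read.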
NPC1 promoter act – qHTS Assay for NPC1 Promoter Activators | Huh7 NPC1 promoter luciferase reporter, 24 h | Potency, µM (titrated, usually from 9.22 µM), inactives show at the top dose activation, most hits filed as activators | 320,000 compounds, 2.4% hits | AID 485313, 2010; further: % of control where 0% means no effect; nearly all actives have a fitted effect of over 60% in size
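Quantitative HTS used a cell-based reporter: Huh7 cells stably bearing the NPC1 promoter upstream of luciferase were treated with compounds for 24 h, and promoter activation was read as luminescence.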
ELG1 genotoxic – qHTS screen for small molecules that induce genotoxicity in human embryonic kidney (HEK293T) cells expressing luciferase-tagged ELG1; Potency, µM (top dose mostly 46 µM), for inactives: top-dose activity change, positive = activation, most hits filed as activators; HEK293T ELG1-luciferase reporter, luminescence, 16 h; 330,000 compounds, 1.3% hits; further: % of control where 0% means no effect; nearly all actives have a fitted effect of over 60% in size
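DMSO vehicle served as control against compound-treated ELG1-luciferase HEK293T cells; exposure lasted 16 hr at 37 °C and 5% CO2, followed by ONE-Glo luminescence detection after 30 min.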
Starred values were filed as active, the others as inactive; ? = inconclusive; . = no result shown; [ ] = remark or other dose. Most compounds without a hit are left out; they make up all but 7.5% or so of the library. The call rests on the fitted dose curve; in most records, active means well fitted curve in the direction sought with a large enough effect; inconclusive means small, poorly fitted or top-dose-only effect, or another doubt; inactive means no such curve, though single readings can be large; an effect the other way counts as inactive or inconclusive. Potency means the concentration at half of the fitted maximal effect.

SMILES	FLuc counter	KinaseGlo FLuc	Rab9 prom act	SMN2 splice up	NPC1 promoter act	ELG1 genotoxic
O=C(Nc1cccc(-c2nc3ccccc3s2)c1)C1=COCCO1	16.9µM*	-1.5%	-1.8%	21.2%	-4.8%	9.7%
Cc1ccc2sc(NC(=O)CSc3nc(C)cc(C)c3C#N)nc2c1	3.79µM*	-0.6%	27.8%	2.51µM*	?	?
Cc1ccc(-c2nn3c(C)nnc3c3ccccc23)cc1S(=O)(=O)NCc1ccccc1	-1.3%	3.3%	3.1%	-7.0%	-4.0%	3.4%
COc1ccc(CCCc2nc3ccccc3[nH]2)cc1	?	.	-3.4%	.	-1.6%	-3.7%
COc1cccc(NC(=O)CN2C=NS(=O)(=O)c3ccccc32)c1	-5.7%	.	.	.	.	.
Cc1cc(C(=O)CN2C(=O)NC3(CCCCC3C)C2=O)c(C)n1Cc1cccs1 (stereo not drawn)	6.75µM*	-3.6%	2.82µM*	15.8µM*	3.98µM*	?
COC(=O)c1cc2sccc2n1Cc1nc(-c2cccc(Br)c2)oc1C	-2.2%	.	.	3.2%	.	.
O=C(Cc1c(F)cccc1Cl)NNC(=O)c1cccs1	.	.	.	.	.	3.2%
COC(=O)CC1Oc2ccccc2-n2cc(-c3ccc(F)cc3)nc21 (stereo not drawn)	-1.7%	.	.	-18.1%	.	.
COCn1c(COc2ccc3ccccc3c2)nc2ccccc21	2.39µM*	-7.4%	2.51µM*	11.2µM*	2.82µM*	?
CC(=O)c1ccc(NC(=O)NC2CCCCCCC2)cc1	12µM*	.	1.78µM*	.	1.58µM*	8.2µM*
Cc1ccc(-c2nnc(-c3cccc(NC(=O)c4cccs4)c3)o2)cc1	2.69µM*	1.7%	1.8%	-14.0%	28.6%	-6.0%
Cc1csc(NC(=O)CSc2nsc(SCC(=O)Nc3nc(C)cs3)c2C#N)n1	?	0.9%	1.58µM*	11.2µM*	2.51µM*	?
CCOc1ccc(/C=C2\SC(=S)N(CCC(=O)O)C2=O)cc1	1.69µM*	.	-30.9%	.	-10.6%	0.1%
O=C(/C=C/c1ccc2c(c1)OCO2)N1CCCCC1	12µM*	.	1.58µM*	.	3.55µM*	?
CC(=O)Oc1ccc(C(=O)Nc2cccc(NC(=O)c3ccco3)c2)cc1	15.1µM*	.	7.0%	.	-16.7%	-6.1%
COc1ccccc1-n1cnnc1SCc1csc(-c2ccccc2)n1	-5.8%	-1.8%	-2.8%	-8.5%	0.3%	-10.0%
C=CCN=C1S/C(=C\c2ccc(N(C)C)cc2)C(=O)N1CC=C	21.3µM*	.	?	.	18.4%	5.8%
Cn1c(=N)n(CC(=O)c2ccccc2)c2ccccc21	1.2µM*	.	1.12µM*	.	3.16µM*	0.366µM*
COc1ccc2c(CNCCc3cccs3)c(C(=O)O)n(Cc3ccccc3C)c2c1	-7.1%	.	.	.	.	.
COC(=O)C(NC(=O)CC(C)C)(Nc1nc2c(s1)CCCC2)C(F)(F)F (stereo not drawn)	-4.9%	.	.	-7.3%	.	.
CCCOC(=O)c1ccc(NC(=O)c2ccccc2[N+](=O)[O-])cc1	?	2.3%	?	.	28.0%	9.4%
COc1cc(SC)ccc1C(=O)NCCc1ccccc1	6.01µM*	-2.8%	3.55µM*	10µM*	3.55µM*	?
COC(=O)CNC(=O)CNC(=O)c1nn(-c2ccc(OC)c(Cl)c2)c(=O)c2ccccc12	1.1%	3.1%	2.3%	-10.8%	-7.7%	-0.6%
CS(=O)(=O)N(CC(=O)Nc1ccc2c(c1)OCO2)c1ccccc1	2.8%	-2.9%	0.3%	-7.0%	0.8%	8.5%
SMILES	FLuc counter	KinaseGlo FLuc	Rab9 prom act	SMN2 splice up	NPC1 promoter act	ELG1 genotoxic
CSc1ccccc1NC(=O)Nc1cccc(F)c1	21.3µM*	.	?	.	15.6%	1.3%
O=C(NCCc1ccccc1)c1coc(=O)c(Br)c1	2.7%	.	4.0%	.	2.4%	?
O=C(NCc1ccccc1)c1ccc2c(c1)C(=O)N(Cc1cccnc1)C2=O	0.0%	.	-0.6%	.	1.5%	1.0%
O=C(O)Cc1cc2ccccc2nc1C(=O)O	.	-1.1%	.	.	.	.
CCOC(=O)CNc1nc(Cl)nc(Nc2ccc(C)cc2)n1	1.6%	.	2.5%	.	3.2%	-2.4%
C=CCn1c(SCc2csc(-c3ccc(C)cc3)n2)nnc1-c1ccccc1OC	21.3µM*	.	2.4%	.	-0.9%	-4.7%
CCOC(=O)c1ccc(NC(=O)c2c(C)oc3nc(C)nc(N4CCCC4)c23)cc1	5.9%	.	.	.	.	.
COc1cccc(-c2nn(C)c3sc(C(=O)NCc4ccc(C)o4)cc23)c1	2.0%	16.0%	6.9%	15.8µM*	11.6%	-17.5%
CCc1ccc(C(c2ccccc2)c2c[nH]c3ccc(C)cc23)s1 (stereo not drawn)	?	.	.	-38.2%	.	.
COc1ccc(C(=O)CN2C(=O)COc3ccccc32)cc1	2.4%	0.0%	-2.0%	.	-5.9%	6.3%
CCn1c(COc2ccccc2OC)nc2ccccc21	16.9µM*	.	4.1%	.	5.0%	8.6%
Cc1cccc(NC(=O)N2CCN3CCCCC3C2)c1C (stereo not drawn)	-0.4%	.	.	.	.	.
Cc1ccc(S(=O)(=O)N2CCCCC2)cc1NC(=O)c1ccc2ccccc2n1	26.9µM*	2.5%	12.9%	11.4%	9.5%	-0.4%
COc1ccc(NC(=S)/N=C(\N)Nc2nc(C)c3ccccc3n2)cc1	9.53µM*	.	-6.2%	.	1.9%	-10.5%
Cc1cccc(NC(=O)C(=O)N/N=C/c2ccncc2)c1	-10.0%	-4.6%	-1.9%	10.0%	-1.5%	2.0%
C/C(=N/NC(=O)c1ccc(Br)o1)c1cccc(NC(=O)c2ccc(C)o2)c1	10.7µM*	0.2%	12.8%	13.1%	0.9%	-2.3%
Cc1nc(SCC(=O)Nc2nccs2)c(C#N)c(C)c1C	1.07µM*	.	0.562µM*	.	?	?
O=[N+]([O-])c1ccc(Nc2ccccc2)nc1	-3.1%	3.8%	2.4%	2.5%	-1.3%	5.2%
Cc1cc(=O)n(CC(=O)Nc2ccc(Cl)c(Cl)c2)c(-n2nc(C)cc2C)n1	-13.8%	.	.	.	.	.
